Rows were chosen to be rich in hits. Some 2.2% of all compounds tested hit in one or more screens of this group.
NTR1 agonist: agonists of human NTR1, primary screen, imaging, U2OS cells, beta-arrestin-GFP, high content; NTR1-U2OS beta-arrestin-GFP spot imaging, agonist mode; AID 493036, 2011; Neurotensin receptor type 1 (Homo sapiens), P30989; 330,000 tested, 0.17% active; activation, % at 20 µM;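 active = activation at or above 40% of the spot to cytoplasm intensity ratio, with at least 20 cells analyzed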
Target sequence (P30989 whole entry, looked up): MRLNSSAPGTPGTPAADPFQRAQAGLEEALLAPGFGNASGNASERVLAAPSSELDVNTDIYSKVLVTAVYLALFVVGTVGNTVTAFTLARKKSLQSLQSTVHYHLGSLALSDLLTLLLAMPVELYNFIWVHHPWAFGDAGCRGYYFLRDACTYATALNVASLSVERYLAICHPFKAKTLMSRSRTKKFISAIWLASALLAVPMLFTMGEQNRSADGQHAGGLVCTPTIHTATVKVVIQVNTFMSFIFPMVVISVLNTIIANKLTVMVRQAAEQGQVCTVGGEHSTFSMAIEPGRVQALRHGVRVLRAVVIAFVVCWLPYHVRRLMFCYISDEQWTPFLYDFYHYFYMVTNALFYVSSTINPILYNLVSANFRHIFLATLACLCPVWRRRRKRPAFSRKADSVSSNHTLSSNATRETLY
ANO1 block: TMEM16A chloride channel inhibitors, primary screen, cell-based, HTS. Anoctamin-1 (Mus musculus), Q8BHY3. HEK293 TMEM16A/YFP iodide influx fluorescence, ionomycin. normalized B-score (activity score, 25-100; higher = stronger inhibition) at 10 µM. 310,000 tested, 1.2% active. AID 588511, 2011;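 active = ratio plate-corrected score three or more library SD toward inhibition, starting fluorescence score within five deviations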;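 note: score derived from kinetic fluorescence span divided by baseline fluorescence per well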
CHO-K1 Ca ag: counter-screen for M1 agonists: effect in parental CHO-K1 cells | activation, % at 3 µM | Fluo-8 calcium fluorescence; scaled to maximal ATP response, vehicle zero | 360,000 tested, 0.48% active; in the data active = activation above about 15%;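 note: untransfected CHO-K1 host cells lacking M1 receptor as counterscreen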
M1 PAM parental: nonselective calcium activators in parental CHO-K1 cells, primary screen, counter-screen for M1 PAM project, cell-based, Fluo-8 calcium fluorescence, full deck, 1536-well. ATP EC20; 0% at ATP EC20, 100% at ATP max. activation, % at 3 µM. 360,000 tested, 0.02% active;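 active = activation above the run cutoff, the mean activation of all test compounds plus 3 SD, cut at about 40% in these data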;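 note: peak over basal fluorescence ratio in a 140 s read after ATP addition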
CHO-K1 Ca antag: counter-screen for M1 antagonists: effect in parental CHO-K1 cells. 360,000 tested, 0.6% active. AID 602250. inhibition, % at 3 µM. ATP-induced calcium, Fluo-8 fluorescence;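 active = inhibition above a per-plate cutoff, the plate's mean sample inhibition plus 3 SD, cut at about 24% in these data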
ANO1 activ: TMEM16A chloride channel activators or potentiators, primary screen, cell-based, HTS. HEK293 TMEM16A/YFP-H148Q/I152L, iodide quench fluorescence; hits give low values. 340,000 tested, 0.3% active. AID 623877, 2012. Anoctamin-1 (Mus musculus), Q8BHY3. B-score at 10 µM;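 active = fluorescence-ratio B-score plate-corrected deviation score at least 3 library SD below zero, with starting fluorescence score within 5 deviations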;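 note: channel opened by trigger with iodide after compound preincubation; score built on the fluorescence ratio of max minus min over baseline; more negative score means more quench and so TMEM16A activation or potentiation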
TMEM16A reconf: TMEM16A chloride channel inhibitors, confirmation, cell-based, re-confirmation. shares compounds with ANO1 block. HEK293 TMEM16A/YFP-H148Q, iodide quench fluorescence; ionomycin added to raise cell calcium. inhibition, % at 10 µM. 2,300 tested, 39% active. AID 652189, 2013;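 active = mean duplicate percent inhibition, scaled so buffer wells are 0 and the reference blocker 100, over three buffer SD above buffer mean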
TMEM16A Ca cntr: calcium mobilization in TMEM16A/YFP HEK293 cells, confirmation, counter-screen for TMEM16A inhibitor project | shares compounds with ANO1 block | Fluo4 calcium mobilization | calcium response (% of ionomycin), % at 10 µM | 2,300 tested, 2% active | AID 652231, 2013;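 active = duplicate-averaged calcium signal over 20% of the ionomycin maximum, relative to buffer baseline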;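 note: each well's signal is peak minus trough fluorescence divided by its pre-addition baseline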
YFP-HEK293 quench: iodide YFP quench changes in parental YFP-HEK293, counter-screen for TMEM16A inhibitor project, cell-based. 2,300 tested, under 10 active. AID 652233, 2013. shares compounds with ANO1 block. YFP ratio F(max-min)/F0 at 10 µM. ionomycin;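 active = yellow fluorescent protein signal ratio exceeding the buffer control mean by over 5 SD of those controls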;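 note: ratio is mean of duplicate wells from kinetic YFP trace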
ClC-1 inh: ClC-1 chloride channel inhibition, selectivity assay for TMEM16A inhibitor project, cell-based, voltage-dependent ClC-1 | ratio percent, % at 10 µM | CHO ClC-1-YFP, iodide influx fluorescence quench; iodide control reads 0, buffer control 100 | AID 652236, 2013 | 2,300 tested, under 10 active | shares compounds with ANO1 block;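 active = duplicate-mean ratio percent above the mean of iodide-only control wells, which defines zero, plus 5 of their SD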;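 note: higher percent means stronger block of ClC-1 iodide influx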
Each line names hits and unclear results; the compound was inactive in the other large screens (follow-up assays come after a bar, where shown).

N#Cc1c(C(F)(F)F)cc(=O)n2c1[nH]c1ccccc12	ANO1 block 100 | TMEM16A reconf 35% | TMEM16A Ca cntr 22% | YFP-HEK293 quench inactive | ClC-1 inh inactive
COc1cc(C(=O)NCC(c2cccs2)N2CCOCC2)cc(OC)c1OC (stereo not given)	none
Cc1nn(C)c(C)c1CN(Cc1nc(CCC(C)C)no1)C(C)C	ANO1 block 25 | TMEM16A reconf inactive | TMEM16A Ca cntr inactive | YFP-HEK293 quench inactive | ClC-1 inh inactive
COC(=O)c1ccc2nc(-c3ccc(C#N)cc3)c(Cc3cccc(Cl)c3)n2c1	none (no result: NTR1 agonist, ANO1 block, ANO1 activ)
Cc1ccc(N/C(N)=N/c2nc(C)cc(N3CCCCC3)n2)c(C)c1	ANO1 block 100, CHO-K1 Ca antag 25, ANO1 activ -6.3 | TMEM16A reconf 62% | TMEM16A Ca cntr inactive | YFP-HEK293 quench inactive | ClC-1 inh inactive
CC(=O)N(CC(=O)N(CC(=O)O)c1ccc(Cl)cc1)c1ccc(Cl)cc1	none (no result: NTR1 agonist, ANO1 block)
COc1cnn(-c2ccc(C)cc2)c(=O)c1Br	none
COc1cccc(-c2cnc(C(O)c3cc(C)cc(C)c3)[nH]2)c1 (stereo not given)	none (no result: NTR1 agonist, ANO1 block, ANO1 activ)
CC(C)[C@H](NC(=O)c1ccccc1)C(=O)OCC(=O)/C=C1/N(C)c2ccccc2C1(C)C	ANO1 block 25 | TMEM16A reconf 22.5% | TMEM16A Ca cntr inactive | YFP-HEK293 quench inactive | ClC-1 inh inactive
Cc1cc(Cl)c(S(=O)(=O)N2CCSCC2)cc1OCC(=O)NC1CCCCC1	ANO1 block 100 | TMEM16A reconf 28% | TMEM16A Ca cntr inactive | YFP-HEK293 quench inactive | ClC-1 inh inactive
COc1ccc(OC2C(=O)N(Cc3ccc4c(c3)OCO4)C2c2cccs2)cc1 (stereo not given)	ANO1 block 100 | TMEM16A reconf 28% | TMEM16A Ca cntr inactive | YFP-HEK293 quench inactive | ClC-1 inh inactive
N/C(=N\OC(=O)c1ccc(Cl)cc1Cl)c1ccncc1	none
CS(=O)(=O)c1ccc(C(=O)OCC(=O)Nc2cccc(S(=O)(=O)N3CCCC3)c2)cc1	none
CC(C)Cc1ccc(-c2ccc3nccn3c2)cc1	none (no result: NTR1 agonist, ANO1 block, ANO1 activ)
CCC1CCCCN1S(=O)(=O)c1ccc(NC(=O)c2ccncc2)cc1 (stereo not given)	ANO1 block 25, CHO-K1 Ca ag 16 | TMEM16A reconf 22% | TMEM16A Ca cntr inactive | YFP-HEK293 quench inactive | ClC-1 inh inactive
CCCOc1ccc(-c2c(C(=O)N/N=C/c3ccc(OC)cc3)nnn2-c2nonc2N)cc1	none
CNC(=S)NCCc1ccc(OC)c(OC)c1	none
Cc1cc2n(n1)C(c1cn(-c3ccccc3)nc1C)Nc1c(C)cccc1-2 (stereo not given)	none | TMEM16A reconf inactive | TMEM16A Ca cntr inactive | YFP-HEK293 quench inactive | ClC-1 inh inactive
CCOC(=O)c1ccc(CC2S/C(=C(\C#N)C(C)=O)NC2=O)cc1 (stereo not given)	none
Cc1ccc(C)c(NC(=O)c2ccccc2O)c1	ANO1 block 25 | TMEM16A reconf 36.0% | TMEM16A Ca cntr inactive | YFP-HEK293 quench inactive | ClC-1 inh inactive

Source: PubChem BioAssay
